# Test results taken from the supplement of paper PMC10849652.
# Targets with a hit are over-represented here; the source holds about 7,900 in all. About 0.6% of all pairs of compound and target were hits. Unmarked numbers belong to inactive results.
# What was measured:
# Experiment in all cases: log2 fold change, soluble protein after heating vs DMSO (PISA); higher = thermal stabilisation; K562 cells, 10 uM, 30 min; active = over 0.2 and 3.5 SD of the protein, either way, in both replicates (recomputed)
# [1] = compound: CC[C@@H]1C(=O)N(C)c2cnc(Nc3ccc(C(=O)NC4CCN(C)CC4)cc3OC)nc2N1C1CCCC1
# Method in brief: (§1)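 Aliquots of K562 cells (2×10^6 cells/mL) treated with 10 μM compound for 30 min were heated for 3 min over 48°C-58°C. After pooling and extraction in PBS with 0.5% NP-40 at 4°C, soluble protein from a 21,000xg, 90 min spin was quantified by TMTpro 16plex LC-MS/MS with channel sums equalised. Thermal stability is expressed against control samples, from duplicates, as a log2 fold change.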
# volasertib = compound: CC[C@@H]1C(=O)N(C)c2cnc(Nc3ccc(C(=O)N[C@H]4CC[C@H](N5CCN(CC6CC6)CC5)CC4)cc3OC)nc2N1C(C)C [volasertib]
# Method in brief: as §1
# [2] = compound: CC[C@H](C)N1C=C(C2=C(C=C(C=C21)C3=CN=C(C=C3)N4CCNCC4)C(=O)NCC5=C(C=C(NC5=O)C)C)C
# Method in brief: as §1
# epoxomicin = compound: CC[C@H](C)[C@@H](C(=O)N[C@@H]([C@@H](C)O)C(=O)N[C@@H](CC(C)C)C(=O)[C@]1(CO1)C)NC(=O)[C@H]([C@@H](C)CC)N(C)C(=O)C [epoxomicin]
# Method in brief: as §1
# [3] = compound: CCn1c(C(=O)N(C2CC2)C2CC2)cc2c3c(ncn3C)c(Nc3cc(C)n(C)n3)nc21
# Method in brief: as §1
# [4] = compound: CCn1cc(-c2ccnc3[nH]c(-c4cccc(CN(C)C)c4)cc23)c(-c2ccc(NC(=O)N(C)C)cc2)n1
# Method in brief: as §1
# [5] = compound: CN(C)CC(=O)Nc1ccc2[nH]c(=O)c3ccccc3c2c1
# Method in brief: as §1
# rosiglitazone = compound: CN(CCOC1=CC=C(C=C1)C[C@H]2C(=O)NC(=O)S2)C3=CC=CC=N3 (racemic) [rosiglitazone]
# Method in brief: as §1
# [6] = compound: CN1C2=C(C3=C1C(=O)N(N=C3)CC4=CC(=CC=C4)N)SC(=C2)S(=O)C
# Method in brief: as §1
# [7] = compound: CN1CCC(CNc2ccc3ncc(-c4cccc(OC(F)(F)F)c4)n3n2)CC1
# Method in brief: as §1
# Chain of UniProt Q9HAV4 (Q9HAV4 whole entry, looked up): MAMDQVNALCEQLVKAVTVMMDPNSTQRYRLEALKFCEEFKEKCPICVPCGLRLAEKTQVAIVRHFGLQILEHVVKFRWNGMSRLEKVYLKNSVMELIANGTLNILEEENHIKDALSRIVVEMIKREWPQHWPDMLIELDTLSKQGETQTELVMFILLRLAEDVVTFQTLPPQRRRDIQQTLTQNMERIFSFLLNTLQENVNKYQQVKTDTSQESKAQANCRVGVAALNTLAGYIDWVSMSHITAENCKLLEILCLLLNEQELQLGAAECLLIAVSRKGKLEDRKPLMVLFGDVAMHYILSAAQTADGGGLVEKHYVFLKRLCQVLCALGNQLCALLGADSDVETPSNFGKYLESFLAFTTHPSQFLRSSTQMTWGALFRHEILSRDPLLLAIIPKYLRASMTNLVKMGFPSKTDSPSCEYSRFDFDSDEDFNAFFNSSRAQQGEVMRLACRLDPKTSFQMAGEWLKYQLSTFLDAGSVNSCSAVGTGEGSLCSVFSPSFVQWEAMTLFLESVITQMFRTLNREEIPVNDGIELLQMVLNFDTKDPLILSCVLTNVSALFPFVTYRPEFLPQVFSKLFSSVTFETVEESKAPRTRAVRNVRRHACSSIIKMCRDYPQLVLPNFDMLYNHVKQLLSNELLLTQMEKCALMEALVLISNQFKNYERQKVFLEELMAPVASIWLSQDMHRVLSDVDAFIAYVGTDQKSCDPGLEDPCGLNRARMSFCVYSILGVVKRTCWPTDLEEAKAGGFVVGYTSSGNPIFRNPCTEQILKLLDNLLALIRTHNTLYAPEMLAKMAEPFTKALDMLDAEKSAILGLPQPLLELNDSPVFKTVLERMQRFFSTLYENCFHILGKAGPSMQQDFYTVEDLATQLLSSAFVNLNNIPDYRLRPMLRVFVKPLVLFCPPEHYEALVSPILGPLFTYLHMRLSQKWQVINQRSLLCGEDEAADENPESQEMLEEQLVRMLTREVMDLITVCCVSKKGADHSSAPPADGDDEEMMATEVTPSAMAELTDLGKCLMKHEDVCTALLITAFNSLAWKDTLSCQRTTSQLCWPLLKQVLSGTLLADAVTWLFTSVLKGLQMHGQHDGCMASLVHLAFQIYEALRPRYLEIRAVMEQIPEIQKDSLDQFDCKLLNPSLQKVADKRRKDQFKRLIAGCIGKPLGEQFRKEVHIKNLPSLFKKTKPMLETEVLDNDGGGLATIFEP
# Chain of UniProt P11388 (P11388 whole entry, looked up): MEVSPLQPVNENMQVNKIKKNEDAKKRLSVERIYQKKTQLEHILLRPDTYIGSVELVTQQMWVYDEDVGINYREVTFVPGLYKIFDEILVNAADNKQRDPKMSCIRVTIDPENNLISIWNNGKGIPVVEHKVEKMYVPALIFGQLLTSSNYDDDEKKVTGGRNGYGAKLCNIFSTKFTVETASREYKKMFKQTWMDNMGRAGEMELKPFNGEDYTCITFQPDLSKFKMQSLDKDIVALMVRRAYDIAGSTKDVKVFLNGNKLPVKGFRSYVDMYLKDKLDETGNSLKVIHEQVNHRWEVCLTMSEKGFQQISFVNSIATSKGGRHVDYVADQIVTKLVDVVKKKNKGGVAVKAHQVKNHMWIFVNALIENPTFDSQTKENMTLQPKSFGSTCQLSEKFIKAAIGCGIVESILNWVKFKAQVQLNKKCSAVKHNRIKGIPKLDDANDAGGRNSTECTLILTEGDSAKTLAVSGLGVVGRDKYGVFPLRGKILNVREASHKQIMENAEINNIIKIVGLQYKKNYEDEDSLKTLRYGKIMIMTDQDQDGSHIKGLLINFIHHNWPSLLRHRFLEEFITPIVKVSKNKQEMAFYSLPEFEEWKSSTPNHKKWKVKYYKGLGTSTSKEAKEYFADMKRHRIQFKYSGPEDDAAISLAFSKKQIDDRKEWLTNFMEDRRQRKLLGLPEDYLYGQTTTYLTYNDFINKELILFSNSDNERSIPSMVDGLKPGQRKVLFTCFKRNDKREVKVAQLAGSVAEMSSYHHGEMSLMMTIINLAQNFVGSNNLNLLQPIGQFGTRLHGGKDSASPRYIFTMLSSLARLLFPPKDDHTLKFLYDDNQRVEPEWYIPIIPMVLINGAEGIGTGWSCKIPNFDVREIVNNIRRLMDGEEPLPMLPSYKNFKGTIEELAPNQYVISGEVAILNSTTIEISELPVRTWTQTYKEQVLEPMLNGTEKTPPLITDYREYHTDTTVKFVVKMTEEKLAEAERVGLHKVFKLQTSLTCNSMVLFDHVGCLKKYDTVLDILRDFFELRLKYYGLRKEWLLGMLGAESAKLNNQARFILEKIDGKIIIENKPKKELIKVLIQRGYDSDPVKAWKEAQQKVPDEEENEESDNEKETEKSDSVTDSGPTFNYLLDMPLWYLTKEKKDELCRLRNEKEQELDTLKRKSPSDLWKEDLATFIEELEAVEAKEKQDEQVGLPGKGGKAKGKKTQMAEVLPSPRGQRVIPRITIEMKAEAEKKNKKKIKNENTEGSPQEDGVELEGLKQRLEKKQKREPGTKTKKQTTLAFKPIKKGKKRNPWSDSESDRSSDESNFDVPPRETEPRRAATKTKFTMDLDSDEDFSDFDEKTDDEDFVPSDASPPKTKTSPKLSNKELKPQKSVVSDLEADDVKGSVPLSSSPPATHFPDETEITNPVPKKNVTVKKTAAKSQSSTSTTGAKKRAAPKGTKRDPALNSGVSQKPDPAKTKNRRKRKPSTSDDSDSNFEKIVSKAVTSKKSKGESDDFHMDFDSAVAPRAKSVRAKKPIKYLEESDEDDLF
# Chain of UniProt P54578 (P54578 whole entry, looked up): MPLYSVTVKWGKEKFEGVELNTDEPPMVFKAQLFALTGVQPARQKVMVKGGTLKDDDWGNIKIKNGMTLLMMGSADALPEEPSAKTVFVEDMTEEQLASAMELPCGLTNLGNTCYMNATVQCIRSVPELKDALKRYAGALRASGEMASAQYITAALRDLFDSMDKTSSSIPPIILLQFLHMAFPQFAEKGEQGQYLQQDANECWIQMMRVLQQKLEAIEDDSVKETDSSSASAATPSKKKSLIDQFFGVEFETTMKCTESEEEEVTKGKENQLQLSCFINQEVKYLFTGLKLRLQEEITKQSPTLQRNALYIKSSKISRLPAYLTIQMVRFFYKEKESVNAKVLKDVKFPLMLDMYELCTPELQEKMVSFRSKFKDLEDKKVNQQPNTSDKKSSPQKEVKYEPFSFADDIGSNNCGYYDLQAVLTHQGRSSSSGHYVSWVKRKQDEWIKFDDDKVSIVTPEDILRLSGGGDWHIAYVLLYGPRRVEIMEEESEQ
# Chain of UniProt O95801 (O95801 whole entry, looked up): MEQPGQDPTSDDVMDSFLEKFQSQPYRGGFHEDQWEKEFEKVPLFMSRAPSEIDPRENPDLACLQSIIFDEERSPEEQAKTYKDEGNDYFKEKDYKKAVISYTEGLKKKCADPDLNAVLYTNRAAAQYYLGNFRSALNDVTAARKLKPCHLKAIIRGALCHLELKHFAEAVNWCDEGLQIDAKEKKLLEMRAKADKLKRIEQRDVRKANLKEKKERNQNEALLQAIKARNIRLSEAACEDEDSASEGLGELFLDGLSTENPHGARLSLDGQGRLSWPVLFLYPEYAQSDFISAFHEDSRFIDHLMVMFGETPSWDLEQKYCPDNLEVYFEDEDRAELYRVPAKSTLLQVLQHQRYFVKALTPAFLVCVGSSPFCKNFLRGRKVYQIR
# Chain of UniProt Q7Z5K2 (Q7Z5K2 whole entry, looked up): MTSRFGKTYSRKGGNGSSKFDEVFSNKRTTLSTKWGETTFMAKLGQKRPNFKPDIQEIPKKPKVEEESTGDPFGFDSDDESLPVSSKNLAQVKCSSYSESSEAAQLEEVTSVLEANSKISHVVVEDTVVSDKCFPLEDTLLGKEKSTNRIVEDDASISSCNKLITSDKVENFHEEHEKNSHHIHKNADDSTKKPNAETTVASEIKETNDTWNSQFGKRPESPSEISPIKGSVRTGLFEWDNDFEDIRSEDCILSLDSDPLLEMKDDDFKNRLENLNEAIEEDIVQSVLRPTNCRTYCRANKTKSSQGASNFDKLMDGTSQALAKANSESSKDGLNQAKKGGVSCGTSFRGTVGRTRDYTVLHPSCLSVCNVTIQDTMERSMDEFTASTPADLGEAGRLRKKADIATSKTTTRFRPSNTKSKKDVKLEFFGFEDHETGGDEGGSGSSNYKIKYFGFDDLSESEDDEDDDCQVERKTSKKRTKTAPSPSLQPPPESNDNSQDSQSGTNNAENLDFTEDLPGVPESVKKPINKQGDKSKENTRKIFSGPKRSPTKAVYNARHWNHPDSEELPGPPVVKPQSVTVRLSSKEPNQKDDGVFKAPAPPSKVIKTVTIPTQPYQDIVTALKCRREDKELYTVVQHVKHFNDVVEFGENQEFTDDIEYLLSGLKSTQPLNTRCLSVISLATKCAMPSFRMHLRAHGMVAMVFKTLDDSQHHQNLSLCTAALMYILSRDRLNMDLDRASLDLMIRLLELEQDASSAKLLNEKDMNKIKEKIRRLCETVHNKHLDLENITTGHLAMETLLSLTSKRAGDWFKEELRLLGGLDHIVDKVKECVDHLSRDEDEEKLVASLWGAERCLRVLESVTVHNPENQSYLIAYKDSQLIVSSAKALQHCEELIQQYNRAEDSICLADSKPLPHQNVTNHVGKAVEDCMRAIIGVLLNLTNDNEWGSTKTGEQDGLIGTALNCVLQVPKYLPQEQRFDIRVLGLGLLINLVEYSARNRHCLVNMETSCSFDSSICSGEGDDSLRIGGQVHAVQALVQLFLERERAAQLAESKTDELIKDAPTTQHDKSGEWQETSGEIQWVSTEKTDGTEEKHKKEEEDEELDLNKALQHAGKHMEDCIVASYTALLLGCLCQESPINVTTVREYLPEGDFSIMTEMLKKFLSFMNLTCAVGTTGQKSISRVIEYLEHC
# Chain of UniProt Q5U3C3 (Q5U3C3 whole entry, looked up): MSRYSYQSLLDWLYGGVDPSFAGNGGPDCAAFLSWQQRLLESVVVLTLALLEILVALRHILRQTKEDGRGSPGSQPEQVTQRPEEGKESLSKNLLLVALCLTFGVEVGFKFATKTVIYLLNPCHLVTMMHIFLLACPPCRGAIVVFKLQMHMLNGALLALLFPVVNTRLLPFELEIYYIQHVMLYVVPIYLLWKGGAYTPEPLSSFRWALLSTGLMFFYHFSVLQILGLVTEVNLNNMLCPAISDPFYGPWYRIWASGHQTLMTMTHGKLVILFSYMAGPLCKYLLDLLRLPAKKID
Target,log2 fold change [1],log2 fold change (volasertib),log2 fold change [2],log2 fold change (epoxomicin),log2 fold change [3],log2 fold change [4],log2 fold change [5],log2 fold change (rosiglitazone),log2 fold change [6],log2 fold change [7]
WDR46 (UniProt O15213),0.195,0.073,-0.085,-0.417,0.008,0.288,-0.2,-0.077,0.311,0.389
VPS51 (UniProt Q9UID3),-0.028,-0.335 (active),-0.036,-0.015,-0.033,0.003,0.032,0.016,0.094,-0.135
VWA3B isoform 6 (UniProt Q502W6),-0.038,-0.631 (active),-0.203,-0.262,-0.037,-0.125,-0.007,0.076,-0.023,-0.234
U2AF1 isoform 2 (UniProt Q01081),-0.217,-0.57 (active),0.051,-0.02,0.015,-0.015,0.071,-0.007,-0.021,-0.036
TOMM5 isoform 2 (UniProt Q8N4H5),-0.003,-0.032,-0.049,0.538 (active),0.05,0.039,-0.046,-0.017,0.041,0.116
TRMT61A (UniProt Q96FX7),0.044,0.161,0.022,-0.061,0.028,0.043,-0.098,-0.105,0.099,-0.001
VWA8 (UniProt A3KMH1),-0.027,-0.071,0.048,-0.005,0.002,-0.094,0.056,0.024,-0.01,-0.034
VPS13B (UniProt Q7Z7G8),-0.01,-0.088,0.004,0.019,-0.016,-0.008,-0.028,0.011,-0.053,-0.109
UBA1 (UniProt P22314),-0.236,-0.543 (active),0.133,0.044,-0.098,-0.008,0.115,0.132,0.023,-0.02
VPS41 (UniProt P49754),-0.214,-0.309,0.02,-0.038,-0.005,-0.106,-0.004,0.066,0.054,-0.25 (active)
UBLCP1 (UniProt Q8WVY7),-0.191,-0.356 (active),0.019,0.168,-0.059,-0.072,0.039,0.019,-0.024,0.013
TRAPPC13 isoform 5 (UniProt A5PLN9),-0.055,-0.34,0.044,-0.014,-0.072,-0.068,0.078,0.087,0.042,-0.187
TMEM164 (UniProt Q5U3C3),-0.01,-0.145,-0.01,0.082,0.045,-0.053,0.07,0.135,-0.001,-0.021
TMEM223 (UniProt A0PJW6),-0.004,0.043,0.035,-0.01,-0.009,0.022,-0.015,0.032,-0.022,-0.271 (active)
TRMT2A (UniProt Q8IZ69),0.01,0.016,0.044,-0.083,0.086,-0.003,0.034,-0.001,0.1,-0.198
TMEM87B (UniProt Q96K49),-0.088,-0.148,0.092,0.018,0.002,-0.103,-0.016,0,-0.143,-0.436 (active)
UGDH (UniProt O60701),-0.041,-0.128,0.11,0.064,-0.076,0.031,0.05,-0.034,-0.113,-0.106
"WASHC2C, A0A096LPC5",0.034,-0.111,-0.03,-0.016,0.063,-0.132,0.012,0.067,0.142,-0.507 (active)
UBE2E3 (UniProt Q969T4),-0.124,-0.377 (active),-0.008,-0.052,0.051,-0.11,0.022,0.059,-0.005,-0.24
USP14 (UniProt P54578),-0.08,-0.197,0.053,0.106,-0.005,-0.011,0.003,0.007,-0.082,-0.072
TOP2A isoform 4 (UniProt P11388),0.198,0.226,0.106,-0.231,0.052,0.156,-0.194,-0.169,0.526,0.128
UBR2 (UniProt Q8IWV8),0.046,-0.104,-0.004,0.196,-0.026,-0.039,-0.076,0.063,0.114,-0.063
WAPL isoform 3 (UniProt Q7Z5K2),-0.183,-0.61 (active),0.164,0.101,-0.038,0.015,0.104,-0.06,-0.018,-0.246
XPO5 (UniProt Q9HAV4),-0.122,-0.263 (active),0.063,0.073,0.01,-0.04,0.018,0.035,-0.027,-0.302 (active)
TTC4 (UniProt O95801),-0.173,-0.316 (active),0.103,0.054,-0.025,-0.039,0.061,0.052,-0.02,-0.11
USP25 isoform 3 (UniProt Q9UHP3),-0.085,-0.297 (active),0.046,0.008,-0.016,-0.004,0.041,0.022,-0.03,-0.006
TNFAIP8 isoform 4 (UniProt O95379),-0.015,-0.414,0.053,0.041,0.07,-0.088,0.022,0.001,-0.084,-0.125
TMEM214 (UniProt Q6NUQ4),-0.023,-0.246 (active),0.075,0.032,-0.056,-0.023,0.008,0.046,0.004,0.148
UPF3B (UniProt Q9BZI7),0.146,0.333,0.059,-0.388,0.084,0.271,-0.1,-0.094,0.28,0.341
UBE2S (UniProt Q16763),-0.025,-0.214 (active),0.005,0.195,-0.009,0.015,0.048,-0.004,-0.048,0.024
